Measurements taken from PubChem BioAssay (NCATS).
“And” between values parts separate entries of the source, which are not always exact repeats. Equal entries are not always repeated. Records with an inconclusive call do not appear. Where a structure was tested more than once in an assay, its records may differ in their call. The source made the active and inactive calls. Unless noted, the call rests on the fitted dose curve; in most records, active means well fitted curve in the direction sought with a large enough effect; inconclusive means small, poorly fitted or top-dose-only effect, or another doubt; inactive means no such curve, though single readings can be large; an effect the other way counts as inactive or inconclusive.

Legend:
[1] = qHTS assay for small molecule agonists of the antioxidant response element (ARE) signaling pathway (AID 651741; active means well fitted activation curve with a large enough effect in the signal ratio; the % refers to the signal ratio; further: potency means the concentration at half of the fitted maximal effect; on activation: % of control where 0% means no effect)
Method in brief: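 Beta-lactamase reporter expression driven by the antioxidant response element in HepG2 cells was detected by fluorescence with LiveBLAzer B/G FRET substrate (2 h, room temperature) following 16 h compound treatment at 37 C.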

[2] = qHTS assay for small molecule activators of the p53 signaling pathway (AID 651743; active means well fitted activation curve with a large enough effect in the signal ratio, not every such curve was filed as active; the % refers to the signal ratio; further: potency means the concentration at half of the fitted maximal effect; on activation: series mostly up to about 92 µM; % of control where 0% means no effect); conditions: HCT-116 p53RE-bla, beta-lactamase FRET ratio, 16 h; activation: stronger effect = higher value
Method in brief: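 Here HCT-116 cells with an integrated p53-responsive beta-lactamase gene were incubated with compounds (16 hours, 37 C) after a 5-hour plating period; beta-lactamase activity was detected as fluorescence intensity via B/G FRET substrate.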

[3] = qHTS assay for small molecule activators of the nuclear factor-kappa B (NF-kB) signaling pathway (AID 651749; active means well fitted activation curve with a large enough effect in the signal ratio; the % refers to the signal ratio; further: series mostly up to about 77 µM; % of control where 0% means no effect); conditions: NF-kB-bla ME-180 cells, beta-lactamase FRET ratio, 16 h; stronger effect = higher value
Method in brief: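 Beta-lactamase reporter expression, controlled by NF-kB response elements in ME-180 cells, was quantified fluorometrically via FRET disruption; cells at 2,000/well had been incubated with 23 nL test compound for 16 hr.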

[4] = qHTS assay for environmental chemicals that activate the Aryl hydrocarbon Receptor (AhR) signaling pathway (AID 651777); conditions: 1A2-DRE human hepatoma cells, luciferase, 24 h; activation: stronger effect = higher value; further: nearly all actives have a fitted effect of over 15% in size; further: potency means the concentration at half of the fitted maximal effect; on activation: % of control where 0% means no effect
Method in brief: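 Measured luciferase activity, read 30 min after One-Glo addition at room temperature, from human hepatoma cells bearing a dioxin response element–CYP1A2 promoter reporter and exposed to compound for 24 hr at 37 C.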

[5] = biological target: Peroxisome proliferator-activated receptor alpha (Homo sapiens) (UniProt Q07869); assay: qHTS assay for small molecule agonists of the peroxisome proliferator-activated receptor alpha (PPARalpha) signaling pathway (AID 651778); conditions: PathHunter PPARalpha complementation, chemiluminescence, 6 h; stronger effect = higher value; further: % of control where 0% means no effect
Chain of Peroxisome proliferator-activated receptor alpha (Homo sapiens) (Q07869 whole entry, looked up): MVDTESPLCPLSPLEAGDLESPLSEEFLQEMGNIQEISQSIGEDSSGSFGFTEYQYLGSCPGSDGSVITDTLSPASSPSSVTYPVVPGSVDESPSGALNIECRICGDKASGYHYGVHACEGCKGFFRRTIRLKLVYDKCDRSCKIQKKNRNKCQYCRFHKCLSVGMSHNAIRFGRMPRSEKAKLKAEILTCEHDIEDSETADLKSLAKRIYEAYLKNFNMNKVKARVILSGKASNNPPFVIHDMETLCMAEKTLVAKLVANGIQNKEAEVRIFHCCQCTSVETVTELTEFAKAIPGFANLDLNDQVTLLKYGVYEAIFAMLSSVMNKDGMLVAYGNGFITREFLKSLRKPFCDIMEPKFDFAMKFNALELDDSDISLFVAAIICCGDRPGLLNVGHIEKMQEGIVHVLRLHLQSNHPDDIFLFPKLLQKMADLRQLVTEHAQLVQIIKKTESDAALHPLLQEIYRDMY
Method in brief: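 Cells plated at 2,000/well and held overnight at 37 C, 5% CO2, then compound added by pin tool for 6 hr; after PathHunter detection reagent and 60 min at room temperature, chemiluminescence from enzyme complementation was read.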

[6] = biological target: Tumor necrosis factor (Homo sapiens) (UniProt P01375); assay: qHTS assay to identify small molecules that stimulate Tumor Necrosis Factor-alpha (TNF-alpha) secretion (AID 651757; active means well fitted curve in the direction sought with a large enough effect in the signal ratio; the % refers to the signal ratio; further: 0% is about no effect)
Chain of Tumor necrosis factor (Homo sapiens) (P01375 whole entry, looked up): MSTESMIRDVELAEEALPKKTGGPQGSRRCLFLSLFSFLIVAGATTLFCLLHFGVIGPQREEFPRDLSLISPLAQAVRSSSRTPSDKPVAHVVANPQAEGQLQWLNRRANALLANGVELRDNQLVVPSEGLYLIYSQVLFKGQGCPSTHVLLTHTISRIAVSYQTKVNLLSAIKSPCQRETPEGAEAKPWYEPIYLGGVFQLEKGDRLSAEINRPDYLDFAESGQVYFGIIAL
Method in brief: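 THP-1 cells, 3000/well; compound 17 hrs, 37 C; add cryptate/XL665 anti-TNF-alpha antibody pair; 3 hr RT; TR-FRET (HTRF) read of secreted TNF-alpha. Quantitative HTS format.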

[7] = biological target: Nuclear receptor ROR-gamma (Homo sapiens) (UniProt P51449); assay: qHTS assay for small molecule antagonists of the retinoid-related orphan receptor gamma (ROR-gamma) signaling pathway (AID 651802); further: nearly all actives have a fitted effect of over 60% in size; further: potency means the concentration at half of the fitted maximal effect
Chain of Nuclear receptor ROR-gamma (Homo sapiens) (P51449 whole entry, looked up): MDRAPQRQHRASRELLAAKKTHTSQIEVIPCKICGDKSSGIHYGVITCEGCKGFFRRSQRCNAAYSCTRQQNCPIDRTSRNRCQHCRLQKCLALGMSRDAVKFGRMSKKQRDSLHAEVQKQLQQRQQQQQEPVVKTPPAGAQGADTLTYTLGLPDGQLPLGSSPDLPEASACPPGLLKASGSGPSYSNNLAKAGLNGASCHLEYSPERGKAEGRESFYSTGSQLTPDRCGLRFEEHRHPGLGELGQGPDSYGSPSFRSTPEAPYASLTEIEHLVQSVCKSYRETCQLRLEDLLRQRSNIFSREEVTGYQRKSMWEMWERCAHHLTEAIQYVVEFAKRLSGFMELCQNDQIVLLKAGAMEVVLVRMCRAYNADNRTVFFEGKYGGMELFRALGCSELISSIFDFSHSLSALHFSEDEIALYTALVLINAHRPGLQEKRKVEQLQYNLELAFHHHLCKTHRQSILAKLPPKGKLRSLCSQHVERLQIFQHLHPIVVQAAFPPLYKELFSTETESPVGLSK
Method in brief: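 Luciferase read-out: ONE-Glo luminescence after 30 min at room temperature, following 16hr doxycycline induction at 37C, 5% CO2 of CHO cells with TET-inducible ROR and RORE-LUC reporter; decreased luminescence = reduced reporter activity.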

[8] = qHTS assay for small molecule disruptors of the mitochondrial membrane potential - 1 hr assay (AID 651754; calls by dose curve; further: nearly all actives have a fitted effect of over 35% in size; further: potency means the concentration at half of the fitted maximal effect)
Method in brief: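 Read-out: dye fluorescence at 490 nm ex/535 nm em (monomers) and 540 nm ex/590 nm em (aggregates) in HepG2 cells. Compound exposure 1 hr at 37C, followed by 30 min dye loading.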

[9] = qHTS assay for small molecule disruptors of the mitochondrial membrane potential - 5 hr assay (AID 651755; calls by dose curve; further: nearly all actives have a fitted effect of over 40% in size; further: potency means the concentration at half of the fitted maximal effect)
Method in brief: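 Seed HepG2 overnight, add compound, incubate 5 hr at 37C and 5% CO2, stain 30 min with Mito-MPS, then measure monomer (490/535 nm) and aggregate (540/590 nm) fluorescence.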

[10] = qHTS assay to identify small molecules that stimulate interleukin-8 (IL-8) secretion (AID 651758; active means well fitted activation curve with a large enough effect in the signal ratio; the % refers to the signal ratio; further: potency means the concentration at half of the fitted maximal effect; on activation: 0% is about no effect)
Method in brief: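 Quantitative HTS in THP-1 monocytic cells at 2000 cells per well, with 16 hrs compound incubation at 37 C. IL-8 in the medium was then quantified by HTRF immunoassay, read after 1-3 hrs at room temperature.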

| SMILES | Potency [1] | activation [2] | activation [3] | activation [4] | max response [5] | Potency [6] | Potency [7] | Potency [8] | Potency [9] | Potency [10] | Potency [4] | Potency [2] |
| --- | --- | --- | --- | --- | --- | --- | --- | --- | --- | --- | --- | --- |
| CC(C)CCC[C@@H](C)[C@H]1CC[C@H]2[C@@H]3CC=C4C[C@@H](O)CC[C@]4(C)[C@H]3CC[C@]12C | 54.5 µM (active) | -0.872% (inactive) | 0.0919% (inactive) | -1.61% (inactive) | -0.612% (inactive) | – | – | – | – | – | – | – |
| Nc1nccs1 | inactive | 2.07% (inactive) | 0.221% (inactive) | 1.04% (inactive) | -4.35% (inactive) | inactive | inactive | – | – | – | – | – |
| C[C@H](CCC(=O)O)[C@H]1CC[C@H]2[C@@H]3CC[C@@H]4C[C@H](O)CC[C@]4(C)[C@H]3C[C@H](O)[C@]12C | 66.8 µM (active) | -2.17% (inactive) | 0.346% (inactive) | -0.635% (inactive) | -0.194% (inactive) | inactive | – | inactive | inactive | – | – | – |
| CO[C@@H]1[C@H](OC(=O)/C=C/C=C/C=C/C=C/C(=O)O)CC[C@]2(CO2)[C@H]1[C@@]1(C)O[C@@H]1CC=C(C)C | 13.7 µM (active) | -4.17% (inactive) | -0.892% (inactive) | 1.85% (inactive) | -0.833% (inactive) | – | – | – | – | – | – | – |
| ClC(Cl)Cl | inactive | 0.456% (inactive) | -1.06% (inactive) | -0.58% (inactive) | 0.366% (inactive) | inactive | – | inactive | inactive | – | – | – |
| CC(C)(C)CC(C)(C)c1ccc(OCCO)cc1 | 37.6 µM (active) | 9.34% (inactive) | 0.716% (inactive) | 2.97% (inactive) | 20.4% (inactive) | inactive | 42.2 µM (active) | inactive | – | – | – | – |
| CCCCO | inactive | 0.244% (inactive) and -1.87% (inactive) | – | -0.013% (inactive) and -0.728% (inactive) | -5.14% (inactive) and -4.07% (inactive) | inactive | – | inactive | inactive | inactive | – | – |
| C[C@H](CCC(=O)O)[C@H]1CC[C@H]2[C@@H]3[C@H](O)C[C@@H]4C[C@H](O)CC[C@]4(C)[C@H]3C[C@H](O)[C@]12C | inactive | -1.29% (inactive) | -0.745% (inactive) | -1.36% (inactive) | 0.161% (inactive) | inactive | inactive | inactive | inactive | – | – | – |
| Nc1ccc(N=Nc2ccccc2)c(N)n1 | 19.3 µM (active) and 37.6 µM (active) | 2.09% (inactive) and 13.7% (inactive) | -0.825% (inactive) | – | -8.45% (inactive) and -6.87% (inactive) | – | inactive | 18.8 µM (active) | 16.8 µM (active) | – | 39.8 µM (active) and 44.7 µM (active) | – |
| O=c1n(CC2CO2)c(=O)n(CC2CO2)c(=O)n1CC1CO1 (stereo not drawn) | 7.5 µM (active) and 6.86 µM (active) | – | -0.976% (inactive) and -0.874% (inactive) | 1.5% (inactive) and 3.12% (inactive) | -0.847% (inactive) and -0.241% (inactive) | – | inactive | inactive | inactive | – | – | 15.8 µM (active) and 39.8 µM (active) |
| OCl | inactive | -2.68% (inactive) | -0.921% (inactive) | 0.267% (inactive) | -2.41% (inactive) | inactive | inactive | inactive | inactive | – | – | – |
| Oc1cccc(O)c1O | 5.96 µM (active) | 2.6% (inactive) | 2.45% (inactive) | -0.8% (inactive) | 0.0177% (inactive) | – | inactive | – | inactive | 75 µM (active) | – | – |
| OB(O)O | inactive | -0.565% (inactive) and -2.3% (inactive) | – | 0.198% (inactive) and -2.21% (inactive) | -2.01% (inactive) and 0.448% (inactive) | inactive | inactive | inactive | inactive | inactive | – | – |
| CC1=CCC2CC1C2(C)C (stereo not drawn) | inactive | -1.57% (inactive) | -0.174% (inactive) | 1.2% (inactive) | -6.44% (inactive) | inactive | inactive | inactive | inactive | inactive | – | – |
| Cc1ncc[nH]1 | inactive | -3.81% (inactive) | 0.166% (inactive) | 0.165% (inactive) | -1.93% (inactive) | inactive | inactive | inactive | inactive | inactive | – | – |
| C=C(C)C1CC=C(C)CC1 (stereo not drawn) | inactive and 1.12 mM (active) | -4.46% (inactive) | -0.265% (inactive) and 0.532% (inactive) | -2.32% (inactive) and -0.122% (inactive) | -1.15% (inactive) and 0.153% (inactive) | – | – | – | – | – | – | – |
| Oc1ccc(/C=C/c2cc(O)cc(O)c2)cc1 | 19.3 µM (active) and 37.6 µM (active) | 5.17% (inactive) and 7.3% (inactive) | 5.67% (inactive) | – | -3.92% (inactive) and -4.52% (inactive) | – | inactive | 1.88 µM (active) | 5.31 µM (active) | – | 25.1 µM (active) | – |
| C[Si](C)(C)O[Si](C)(C)C | inactive | -3.5% (inactive) | -1.12% (inactive) | 1.01% (inactive) | -0.124% (inactive) | – | – | – | – | – | – | – |
| Nc1ncnc2c1ncn2[C@H]1CC[C@@H](CO)O1 | inactive | -6.3% (inactive) and -2.15% (inactive) | -1.92% (inactive) | 3.83% (inactive) and -0.699% (inactive) | -1.88% (inactive) and -2.98% (inactive) | inactive | inactive | inactive | inactive | inactive | – | – |
| COC(=O)c1ccccc1O | inactive | 0.469% (inactive) and 1.6% (inactive) | -1.33% (inactive) and 1.01% (inactive) | 0.888% (inactive) and 1.53% (inactive) | -2.75% (inactive) and -2.44% (inactive) | inactive | inactive | – | – | – | – | – |
| OCCOCCOCCO | inactive | 1.43% (inactive) and -1.5% (inactive) | -1.02% (inactive) and -0.204% (inactive) | – | 0.91% (inactive) and -3.36% (inactive) | – | – | – | – | – | – | – |
| CO/N=C(/C(=O)N[C@@H]1C(=O)N2C(C(=O)O)=C(COC(N)=O)CS[C@H]12)c1ccco1 | 42.2 µM (active) | 1.84% (inactive) | -0.141% (inactive) | -0.274% (inactive) | -0.921% (inactive) | inactive | inactive | inactive | inactive | – | – | – |
